# Inconclusive results are not listed. A call without a number means that no potency is given here. Values without a mark were called inactive. The source made the active and inactive calls. Calls follow the shape of the dose curve; as a rule, active = well fitted cell-killing curve with a large enough effect; inconclusive = small, poorly fitted or top-dose-only effect, or effect the other way; inactive = no such curve, though single readings can be large or run the other way.
# Assays:
# [1] = Quantitative High-Throughput drug screen in 47 multiple myeloma cell lines against the NCATS MIPE library collection: OCIMY1_PLB cell viability assay (AID 1918979); also: nearly all actives have a fitted effect of over 35% in size; as to viability: series mostly up to about 46 µM
# How it was run: (§1)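 Readout: median RLU from CellTiter-Glo after 5 min at room temperature. Preceding step was 48 h drug treatment of 500 cells/well at 37 °C, 5% CO2, with DMSO-only and media-only control wells.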
# [2] = Quantitative High-Throughput drug screen in 47 multiple myeloma cell lines against the NCATS MIPE library collection: MM1S_ATCC cell viability assay (AID 1918980); also: nearly all actives have a fitted effect of over 45% in size
# How it was run: as §1
# [3] = Quantitative High-Throughput drug screen in 47 multiple myeloma cell lines against the NCATS MIPE library collection: MM1R_ATCC cell viability assay (AID 1918981); also: nearly all actives have a fitted effect of over 35% in size
# How it was run: as §1
# [4] = Quantitative High-Throughput drug screen in 47 multiple myeloma cell lines against the NCATS MIPE library collection: LP1_DSMZ cell viability assay (AID 1918982); also: nearly all actives have a fitted effect of over 35% in size
# How it was run: as §1
# [5] = Quantitative High-Throughput drug screen in 47 multiple myeloma cell lines against the NCATS MIPE library collection: KMS28PE_JCRB cell viability assay (AID 1918983); also: nearly all actives have a fitted effect of over 35% in size
# How it was run: as §1
# [6] = Quantitative High-Throughput drug screen in 47 multiple myeloma cell lines against the NCATS MIPE library collection: L363_DSMZ cell viability assay (AID 1918984); also: nearly all actives have a fitted effect of over 40% in size
# How it was run: as §1
# [7] = Quantitative High-Throughput drug screen in 47 multiple myeloma cell lines against the NCATS MIPE library collection: KMS34_JCRB cell viability assay (AID 1918985); also: nearly all actives have a fitted effect of over 40% in size
# How it was run: as §1
# [8] = Quantitative High-Throughput drug screen in 47 multiple myeloma cell lines against the NCATS MIPE library collection: SKMM1_PLB cell viability assay (AID 1919863); settings: SKMM1 myeloma viability, CellTiter-Glo ATP, 48 h; viability: active compounds read low; also: nearly all actives have a fitted effect of over 35% in size; as to viability: series mostly up to about 46 µM
# How it was run: as §1
# [9] = Quantitative High-Throughput drug screen in 47 multiple myeloma cell lines against the NCATS MIPE library collection: U266_ATCC cell viability assay (AID 1919864); also: nearly all actives have a fitted effect of over 35% in size
# How it was run: as §1
# [10] = Quantitative High-Throughput drug screen in 47 multiple myeloma cell lines against the NCATS MIPE library collection: XG1_PLB cell viability assay (AID 1919866); also: nearly all actives have a fitted effect of over 35% in size
# How it was run: as §1
# [11] = Quantitative High-Throughput drug screen in 47 multiple myeloma cell lines against the NCATS MIPE library collection: VP6_DJ cell viability assay (AID 1919867); also: nearly all actives have a fitted effect of over 40% in size
# How it was run: as §1
# [12] = Quantitative High-Throughput drug screen in 47 multiple myeloma cell lines against the NCATS MIPE library collection: UTMC2_PLB cell viability assay (AID 1919868); also: nearly all actives have a fitted effect of over 55% in size
# How it was run: as §1
# [13] = Quantitative High-Throughput drug screen in 47 multiple myeloma cell lines against the NCATS MIPE library collection: PE2_PLB cell viability assay (AID 1919869); also: nearly all actives have a fitted effect of over 35% in size
# How it was run: as §1
# [14] = Quantitative High-Throughput drug screen in 47 multiple myeloma cell lines against the NCATS MIPE library collection: PCM6_Riken cell viability assay (AID 1919870); also: nearly all actives have a fitted effect of over 30% in size
# How it was run: as §1
# [15] = Quantitative High-Throughput drug screen in 47 multiple myeloma cell lines against the NCATS MIPE library collection: OPM2_DSMZ cell viability assay (AID 1919872); also: nearly all actives have a fitted effect of over 30% in size
# How it was run: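 qHTS of the MIPE 4.0 collection: 500 myeloma cells/well, 48 h drug exposure at 37C in 5% CO2, then CellTiter-Glo for 5 min at room temperature before luminescence reading.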
# [16] = Quantitative High-Throughput drug screen in 47 multiple myeloma cell lines against the NCATS MIPE library collection: XG6_PLB cell viability assay (AID 1919865); also: nearly all actives have a fitted effect of over 40% in size
# How it was run: as §1
# [17] = Quantitative High-Throughput drug screen in 47 multiple myeloma cell lines against the NCATS MIPE library collection: RPMI8226_ATCC cell viability assay (AID 1919871); also: nearly all actives have a fitted effect of over 30% in size
# How it was run: as §1
# [18] = Quantitative High-Throughput drug screen in 47 multiple myeloma cell lines against the NCATS MIPE library collection: OPM1_PLB cell viability assay (AID 1918989); also: nearly all actives have a fitted effect of over 40% in size
# How it was run: as §1
# [19] = Quantitative High-Throughput drug screen in 47 multiple myeloma cell lines against the NCATS MIPE library collection: OCIMY5_PLB cell viability assay (AID 1918988); also: nearly all actives have a fitted effect of over 65% in size
# How it was run: as §1
# [20] = Quantitative High-Throughput drug screen in 47 multiple myeloma cell lines against the NCATS MIPE library collection: OCIMY7_PLB cell viability assay (AID 1918987); also: nearly all actives have a fitted effect of over 65% in size
# How it was run: as §1
# Potency is read from the fitted curve at half-maximal effect.
smiles,measurement,setting,value
Oc1ccc(OCc2ccccc2)cc1,Potency,[1],inactive
same,Potency,[2],inactive
same,Potency,[3],inactive
same,Potency,[4],inactive
same,Potency,[5],inactive
same,Potency,[6],inactive
same,Potency,[7],18.7 µM (active)
same,Potency,[8],7.43 µM (active)
same,Potency,[9],inactive
same,Potency,[10],inactive
same,Potency,[11],inactive
same,Potency,[12],inactive
same,Potency,[13],inactive
same,Potency,[14],inactive
same,Potency,[15],inactive
O=C(O)CCNC(=O)c1ccc(N=Nc2ccc(O)c(C(=O)O)c2)cc1,Potency,[1],inactive
same,Potency,[2],8.33 µM (active)
same,Potency,[3],inactive
same,Potency,[4],inactive
same,Potency,[9],13.2 µM (active)
same,Potency,[16],inactive
same,Potency,[10],inactive
same,Potency,[11],inactive
same,Potency,[13],inactive
same,Potency,[14],inactive
same,Potency,[17],inactive
same,Potency,[15],inactive
CN(C)C(=O)COC(=O)Cc1ccc(OC(=O)c2ccc(N=C(N)N)cc2)cc1,Potency,[1],inactive
same,Potency,[2],11.8 µM (active)
same,Potency,[4],inactive
same,Potency,[6],5.26 µM (active)
same,Potency,[18],0.418 µM (active)
same,viability,[8],150%
same,Potency,[9],26.4 µM (active)
same,Potency,[16],5.26 µM (active)
same,Potency,[11],inactive
same,Potency,[13],5.26 µM (active)
same,Potency,[17],inactive
same,Potency,[15],inactive
O=C(O)c1cccc(-c2noc(-c3ccccc3F)n2)c1,Potency,[1],inactive
same,Potency,[2],20.9 µM (active)
same,Potency,[4],inactive
same,Potency,[5],14.8 µM (active)
same,Potency,[19],9.35 µM (active)
same,Potency,[8],9.35 µM (active)
same,Potency,[9],18.7 µM (active)
same,Potency,[10],inactive
same,Potency,[13],inactive
same,Potency,[14],inactive
same,Potency,[17],inactive
same,Potency,[15],inactive
Cc1ccc(C(=O)c2cc(O)c(O)c([N+](=O)[O-])c2)cc1,Potency,[1],inactive
same,Potency,[2],20.9 µM (active)
same,Potency,[4],inactive
same,Potency,[5],inactive
same,Potency,[6],16.6 µM (active)
same,Potency,[7],inactive
same,Potency,[16],23.5 µM (active)
same,Potency,[12],26.4 µM (active)
same,Potency,[13],23.5 µM (active)
same,Potency,[15],inactive
CC(C)C[C@H](NC(=O)[C@H](Cc1ccccc1)NC(=O)c1cnccn1)B(O)O,Potency,[1],0.0053 µM (active)
same,Potency,[2],0.0066 µM (active)
same,Potency,[3],0.0047 µM (active)
same,Potency,[4],0.0118 µM (active)
same,Potency,[7],0.0083 µM (active)
same,Potency,[20],1 nM (active)
same,Potency,[19],0.0047 µM (active)
same,Potency,[18],0.0083 µM (active)
same,Potency,[8],0.0372 µM (active)
same,Potency,[9],0.0093 µM (active)
same,Potency,[16],0.0074 µM (active)
same,Potency,[10],0.0105 µM (active)
same,Potency,[11],0.0074 µM (active)
same,Potency,[12],0.148 µM (active)
same,Potency,[14],0.0105 µM (active)
same,Potency,[17],18.7 nM (active)
same,Potency,[15],0.0264 µM (active)
Nc1ncn([C@H]2C[C@H](O)[C@@H](CO)O2)c(=O)n1,Potency,[1],inactive
same,Potency,[2],0.418 µM (active)
same,Potency,[3],inactive
same,Potency,[4],inactive
same,Potency,[5],inactive
same,Potency,[6],inactive
same,Potency,[20],187 nM (active)
same,Potency,[18],8.33 µM (active)
same,Potency,[8],5.9 µM (active)
same,Potency,[16],0.833 µM (active)
same,Potency,[10],0.264 µM (active)
same,Potency,[11],inactive
same,Potency,[17],inactive
same,Potency,[15],inactive
CC1(C)C(=O)N(CCN2CCC(C(=O)c3ccc(F)cc3)CC2)c2ccccc21,Potency,[1],7.43 µM (active)
same,Potency,[2],20.9 µM (active)
same,Potency,[3],16.6 µM (active)
same,Potency,[5],inactive
same,Potency,[6],13.2 µM (active)
same,Potency,[19],5.26 µM (active)
same,Potency,[18],10.5 µM (active)
same,Potency,[16],4.69 µM (active)
same,Potency,[10],14.8 µM (active)
same,Potency,[11],4.18 µM (active)
same,Potency,[13],23.5 µM (active)
same,Potency,[14],inactive
same,Potency,[15],inactive
Clc1ccc2c(N3CCN(CCCN4CCN(c5ccnc6cc(Cl)ccc56)CC4)CC3)ccnc2c1,Potency,[1],inactive
same,Potency,[3],inactive
same,Potency,[4],inactive
same,Potency,[6],inactive
same,viability,[8],129%
same,Potency,[10],inactive
same,Potency,[12],inactive
same,Potency,[13],inactive
same,Potency,[15],inactive
CN1C(C(=O)Nc2ccccn2)=C(O)c2sccc2S1(=O)=O,Potency,[1],inactive
same,Potency,[3],inactive
same,Potency,[4],inactive
same,Potency,[19],6.62 µM (active)
same,Potency,[18],inactive
same,Potency,[9],inactive
same,Potency,[16],inactive
same,Potency,[10],inactive
same,Potency,[13],inactive
same,Potency,[14],inactive
same,Potency,[17],inactive
same,Potency,[15],inactive
CC1(C)NC(=O)N(c2ccc([N+](=O)[O-])c(C(F)(F)F)c2)C1=O,Potency,[1],inactive
same,Potency,[4],18.7 µM (active)
same,Potency,[19],8.33 µM (active)
same,Potency,[18],inactive
same,Potency,[9],inactive
same,Potency,[16],inactive
same,Potency,[10],inactive
same,Potency,[11],inactive
COC(=O)C1=C(C)NC(C)=C(C(=O)OCCCN2CCC(c3ccccc3)(c3ccccc3)CC2)C1c1cccc([N+](=O)[O-])c1 (stereo not given),Potency,[1],inactive
same,Potency,[3],20.9 µM (active)
same,Potency,[4],inactive
same,Potency,[5],inactive
same,Potency,[7],3.32 µM (active)
same,Potency,[20],inactive
same,viability,[8],122%
same,Potency,[10],inactive
same,Potency,[11],inactive
same,Potency,[12],inactive
same,Potency,[13],inactive
same,Potency,[14],inactive
same,Potency,[15],inactive
O=c1c(O)c(-c2cc(O)c(O)c(O)c2)oc2cc(O)cc(O)c12,Potency,[1],inactive
same,Potency,[3],20.9 µM (active)
same,Potency,[5],23.5 µM (active)
same,Potency,[19],23.5 µM (active)
same,Potency,[8],20.9 µM (active)
same,Potency,[10],inactive
same,Potency,[12],inactive
same,Potency,[14],inactive
same,Potency,[15],26.4 µM (active)
COC1=C(OC)C(=O)C(CCCCCCCCCCO)=C(C)C1=O,Potency,[1],inactive
same,Potency,[5],14.8 µM (active)
same,Potency,[6],14.8 µM (active)
same,Potency,[20],16600 nM (active)
same,Potency,[19],20.9 µM (active)
same,Potency,[16],20.9 µM (active)
same,Potency,[10],16.6 µM (active)
same,Potency,[11],14.8 µM (active)
same,Potency,[12],26.4 µM (active)
same,Potency,[13],26.4 µM (active)
same,Potency,[14],16.6 µM (active)
same,Potency,[17],inactive
same,Potency,[15],inactive
O=P(O)(O)C(O)(Cn1ccnc1)P(=O)(O)O,Potency,[1],inactive
same,Potency,[3],inactive
same,Potency,[4],inactive
same,Potency,[6],inactive
same,Potency,[19],inactive
same,Potency,[18],inactive
same,viability,[8],138%
same,Potency,[11],6.45 µM (active)
same,Potency,[13],inactive
same,Potency,[14],inactive
same,Potency,[17],inactive
same,Potency,[15],inactive
CCC[C@@H]1C[C@@H](C(=O)N[C@@H]([C@H]2O[C@H](SC)[C@H](O)[C@@H](O)[C@H]2O)[C@@H](C)O)N(C)C1,Potency,[2],inactive
same,Potency,[3],inactive
same,Potency,[4],inactive
same,Potency,[5],inactive
same,Potency,[18],inactive
same,Potency,[9],inactive
same,Potency,[10],inactive
same,Potency,[12],0.0166 µM (active)
same,Potency,[15],inactive
